Screening data (PubChem)
Shown are actives, neighbours in structure and some others; about 1.6% of the full set was active somewhere.
ATG4B inh: ATG4B protease inhibitors, primary screen, biochemical, fluorescence, uHTS; ATG4B cleavage of LC3-PLA2, NBD-HPC fluorescence, 1 h; Cysteine protease ATG4B (Homo sapiens), Q9Y4P1; actives 0.51% (n = 340,000); AID 504462, 2011; inhibition, % at 8.33 µM; in the data active = inhibition above about 40%
Target sequence (Q9Y4P1 whole entry, looked up): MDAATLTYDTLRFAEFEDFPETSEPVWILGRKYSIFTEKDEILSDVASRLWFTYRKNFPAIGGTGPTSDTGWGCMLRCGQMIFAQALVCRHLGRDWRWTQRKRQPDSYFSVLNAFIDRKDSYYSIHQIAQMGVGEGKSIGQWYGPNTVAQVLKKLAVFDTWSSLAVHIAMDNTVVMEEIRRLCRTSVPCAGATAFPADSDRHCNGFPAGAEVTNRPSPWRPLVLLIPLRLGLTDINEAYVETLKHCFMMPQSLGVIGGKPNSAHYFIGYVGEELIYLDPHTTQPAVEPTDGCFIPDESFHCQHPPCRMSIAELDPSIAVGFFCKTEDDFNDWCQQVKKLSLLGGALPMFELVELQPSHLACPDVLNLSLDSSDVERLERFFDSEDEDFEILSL
GRK2 aptamer HTS: compounds blocking aptamer binding on GRK2 – biochemical, human GRK2, bead flow cytometry, HTS, primary screen; FAM-aptamer displacement from GRK2; inhibition of aptamer binding, % at 10 µM; actives 0.59% (n = 330,000);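 active = inhibition of aptamer binding above 40%, roughly 3 SD of noise, on plates passing a quality check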;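 also: median bead fluorescence of bound FAM aptamer so fluorescent compounds give negative values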
Efflux pump inh: inhibitors of Candida efflux pumps in yeast, primary screen, S. cerevisiae, Nile Red, multiplex; S. cerevisiae Candida pump triplex; inhibition, % at 10 µM; actives 0.44% (n = 330,000);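 active = plate passing quality check with inhibition over a set limit, or well fluorescence over plate mean plus 4 SD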;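 also: Nile Red retained in pooled yeast measured as flow cytometry median fluorescence; 0% = buffer negative control and 100% = Enniatin B positive control; higher means more Nile Red kept so more efflux inhibition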
CR mimetic SO: reduction of superoxide in aged yeast, primary screen, HTS. actives 0.18% (n = 330,000). superoxide response (% of plate mean), % at 10 µM. AID 2690, 2010. S. cerevisiae aged cells, superoxide DHE fluorescence; stronger effect = lower value;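 active = superoxide response under a set limit, about three screen SD below normal, cut at about 65% in these data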;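 also: yeast aged for seven days with compound at 30 °C before DHE staining; 100% = average MFI of all compound-treated wells on the plate with controls excluded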
Superoxide pick: superoxide lowering in aged yeast cells, confirmation, cherry picked compounds; shares compounds with CR mimetic SO; S. cerevisiae aging, superoxide DHE fluorescence; stronger effect = lower value; superoxide response (% of plate), % at 10 µM; actives 1% (n = 850); AID 434994, 2010;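 active = superoxide signal below 65% of the plate average of sample wells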;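 also: cells aged with compound for 7 days at 30 degrees C before staining; 100% equals mean DHE fluorescence of all compound wells on the plate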
DHE fluor count: DHE quenching or ROS scavenging interference in aged yeast, artefact control for yeast caloric restriction mimetic project, S. cerevisiae BY4741, flow cytometry; DHE fluorescence; stronger effect = lower value; 850 tested, under 10 active; AID 435000, 2010; fluorescence response, % at 10 µM; shares compounds with CR mimetic SO;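 active = fluorescence response below 15%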;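 also: percent of the mean fluorescence averaged over all compound wells on the plate; lower means stronger quenching of DHE signal or ROS scavenging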
Cmpd fluor yeast: flagged as fluorescent in efflux inhibitor counter-screen. fluorescence ratio to DMSO, % at 10 µM. shares compounds with Efflux pump inh. AID 588517. S. cerevisiae AD/pABC3, compound fluorescence, flow cytometry. actives 4% (n = 1,700);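 active = fluorescence ratio to DMSO above its plate's cutoff, the plate mean ratio plus 5 SD, cut at about 210% in these data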;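 also: unstained yeast with no Nile Red so the signal is compound autofluorescence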
CaMdr1 efflux inh: inhibitors of Candida albicans Mdr1 efflux, confirmation, flow cytometry, singleplex, Cherry Pick1 set; shares compounds with Efflux pump inh; S. cerevisiae AD/CaMDR1, Nile Red efflux; inhibition, % at 10 µM; actives 1% (n = 1,700); AID 588518, 2011; in the data active = inhibition above about 26%;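 also: 0% = DMSO vehicle and 100% = reference inhibitor; higher means more Nile Red retained so more efflux inhibition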
CaCdr2 efflux inh: inhibitors of Candida albicans Cdr2 efflux pump, confirmation, S. cerevisiae AD/CaCDR2, flow cytometry, cherry pick 1, singleplex; shares compounds with Efflux pump inh; Nile Red retention; Nile Red retention ratio vs DMSO, % at 10 µM; actives 4% (n = 1,700); in the data active = Nile Red retention ratio vs DMSO above about 190%;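 also: higher ratio means more blocking of Cdr2 efflux of the dye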
CaCdr1 efflux inh: inhibitors of Candida albicans Cdr1 efflux pump, confirmation, S. cerevisiae AD/CaCDR1, flow cytometry, cherry pick 1, singleplex. inhibition, % at 10 µM. Nile Red efflux. shares compounds with Efflux pump inh. AID 588522, 2011. actives 1% (n = 1,700);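 active = inhibition above the screen-wide mean plus twice its standard deviation, cut at about 32% in these data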
ATG4B confirm: ATG4B protease inhibitors, retest, confirmation, biochemical, fluorescence, single concentration | shares compounds with ATG4B inh | ATG4B protease fluorescent substrate cleavage assay | inhibition, % at 8.33 µM | actives 92% (n = 320) | AID 504757, 2011; in the data active = inhibition above about 39%
PLA2 ctr: PLA2 enzyme inhibition, counter-screen for ATG4B inhibitor project, biochemical, single concentration, uHTS hits. purified PLA2, NBD-C6-HPC fluorescence, 45 min. actives 66% (n = 1,600). shares compounds with ATG4B inh. inhibition, % at 8.33 µM; in the data active = inhibition above about 50%
Target sequence (P04054 whole entry, looked up): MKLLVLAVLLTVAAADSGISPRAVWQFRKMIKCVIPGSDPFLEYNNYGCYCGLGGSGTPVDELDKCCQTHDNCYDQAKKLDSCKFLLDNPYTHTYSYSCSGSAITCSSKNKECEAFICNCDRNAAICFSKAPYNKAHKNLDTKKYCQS
Active calls of the source: *; / = not tested or not shown; ! = not active in a repeat.

SMILES	ATG4B inh	GRK2 aptamer HTS	Efflux pump inh	CR mimetic SO	Superoxide pick	DHE fluor count	others
COc1ccccc1N1C(=O)[C@@H]2C(C(=O)CN3C(=O)c4ccccc4C3=O)=NN[C@@H]2C1=O	-7	0	0	115	/	/
CC(=O)c1cc(C(=O)NC2CCCc3c2cnn3-c2cc(C)cc(C)c2)[nH]n1 (configuration not stated)	7	2	0	96	/	/
CC(C)(C)c1ccc(NS(=O)(=O)c2ccc(N)cc2)cc1	0	1	0	93	131	119
CCC1CCCCN1CCCNC(=O)Cn1ncc2c([nH]c3ccc(C)cc32)c1=O (configuration not stated)	-5	0	0	88	/	/
COc1ccc2cc(C(C)C(=O)Nc3cccc(S(=O)(=O)N(C)C)c3)ccc2c1 (configuration not stated)	-6	1	3.2*	102	/	/	Cmpd fluor yeast=100;CaMdr1 efflux inh=0;CaCdr2 efflux inh=94;CaCdr1 efflux inh=0
CCCc1cc(=O)n2nc(N3CCC(C(=O)N4CCN(c5ccc(OC)cc5)CC4)CC3)sc2n1	-1	1	0	80	/	/
CCn1c2ccccc2c2cc(/C(C)=N/O)ccc21	-6	1	0	101	104	122
Cc1ccc(SCC(=O)N(Cc2nc(-c3ccccc3)no2)C(C)C)cc1	9	1	1.5*	110	/	/	Cmpd fluor yeast=99;CaMdr1 efflux inh=0;CaCdr2 efflux inh=106;CaCdr1 efflux inh=0
Nc1nonc1-n1nnc(C(=O)N/N=C/c2ccncc2)c1CSc1ccccc1	-6	11	0	97	/	/
c1ccc(-c2ccc3c(c2)c2c4n3CCN=C4CCC2)cc1	-13	0	0.3*	93	/	/	Cmpd fluor yeast=103;CaMdr1 efflux inh=0;CaCdr2 efflux inh=106;CaCdr1 efflux inh=0
COc1cc(Nc2ncnc(N)n2)cc(OC)c1OC	5	2	0	102	/	/
CCCCCCCCSc1nnc(-c2ccc(OC)cc2)o1	2	0	0	87	103	93
CCC(Cc1ccccc1)NC(=O)C1CC1 (configuration not stated)	0	2	0	100	/	/
Cc1c(C(=O)O)oc2ccc(S(=O)(=O)NC3CCCCCCC3)cc12	2	4	1.0*	63*	110	131	Cmpd fluor yeast=100;CaMdr1 efflux inh=0;CaCdr2 efflux inh=96;CaCdr1 efflux inh=0
O=C(C1=COCCO1)N(Cc1nnc(-c2ccccc2Cl)o1)C1CC1	-8	1	0	87	/	/
Cc1ccc(-c2csc(NC(=O)C3=NN(c4ccccc4)C(=O)CC3)n2)cc1	-7	0	0	119	/	/
Cc1ccc(-c2nnc(Nc3ccc4c(c3)OCO4)c3ccccc23)cc1S(=O)(=O)NCCO	-6	6	13*	103	103	94	Cmpd fluor yeast=106;CaMdr1 efflux inh=0;CaCdr2 efflux inh=107;CaCdr1 efflux inh=0
CCCn1c(-c2cc(OC)c(OC)c(OC)c2)nc2c1c(=O)[nH]c(=O)n2Cc1ccccc1	-5	0	0.7*	92	/	/	Cmpd fluor yeast=99;CaMdr1 efflux inh=0;CaCdr2 efflux inh=110;CaCdr1 efflux inh=0
CCCCn1c(N)c(N(CCOC)C(=O)CSCc2cccc(C)c2)c(=O)[nH]c1=O	-3	0	0	101	/	/
O=C(NCC(c1cccs1)N1CCOCC1)c1ccc(Cl)c([N+](=O)[O-])c1 (configuration not stated)	6	0	0	93	/	/
O=C(O)c1c2c(nc3ccccc13)CCCCC2	1	3	0	85	/	/
CCCCOc1ccc(-c2cc(C(=O)NNC(=S)NCC)c3ccccc3n2)cc1	47*	0	0	62*	123	106	PLA2 ctr=58*
CC(C)CCn1c2ccccc2c2cc(CC(N)=O)ccc21	68*	0	0	113	103	96	PLA2 ctr=77*
O=C(N/N=C\c1ccc[nH]1)C1COc2ccccc2O1 (configuration not stated)	-12	0	0	106	/	/
c1cnc2c(c1)ccc1cccnc12	-9	1	0	64*!	89	105
SMILES	ATG4B inh	GRK2 aptamer HTS	Efflux pump inh	CR mimetic SO	Superoxide pick	DHE fluor count	others
CCOC(=O)C1CCN(C(=O)COc2ccc(Br)cc2)CC1	4	1	0	103	/	/
CCN(C(=O)COC(=O)c1cc(S(=O)(=O)N2CCOCC2)c(Cl)cc1Cl)C1CCS(=O)(=O)C1 (configuration not stated)	5	3	0.9*	94	/	/	Cmpd fluor yeast=108;CaMdr1 efflux inh=0;CaCdr2 efflux inh=87;CaCdr1 efflux inh=0
O=C(NN=C1CCCCCC1)c1cn(-c2ccccc2)nc1-c1ccccc1	43*	34	1	64*	126	103	ATG4B confirm=62*;PLA2 ctr=3
COc1ccccc1C(=O)N1CCN(c2cccc(Cl)c2)CC1	-9	2	0	95	80	97
CC(C)n1cc(/C=N/NC(=O)COc2cccc3cccnc23)c2ccccc21	-13	0	3.1*	115	/	/	Cmpd fluor yeast=111;CaMdr1 efflux inh=0;CaCdr2 efflux inh=116;CaCdr1 efflux inh=0
Cc1cc(C)n(-c2nc(NCCO)c3c4c(sc3n2)CCCC4)n1	-2	9	0	128	/	/
CC1CC(C)(C)CC2(C1)NC(=O)N(CC(=O)Nc1cc(C(F)(F)F)ccc1N1CCCCC1)C2=O (configuration not stated)	1	/	/	/	/	/
Cc1noc(/C=C/N(C)C)c1S(=O)(=O)N1CCN(c2ccccc2)CC1	-2	0	0	84	/	/
COc1ccc(CC(=O)Nc2cc(S(=O)(=O)N3CCOCC3)ccc2N2CCCC2)cc1OC	-2	0	0	93	84	92
Cc1ccc(NC(=O)c2ccc(=O)[nH]n2)cc1S(=O)(=O)Nc1ccc(SC(F)F)cc1	-13	0	0	104	/	/
